A selection: hits, their analogues and other compounds. The true share with any hit is near 2.4%.
D2 ag-1: human D2 receptor agonism in beta-arrestin assay | P14416 | DiscoveRx PathHunter D2 beta-arrestin, luminescence, 90 min; 100% = 57 uM dopamine signal | activation, % (concentration not given with the values) | 360,000 tested, 0.084% active | AID 624465; in the data active means activation above about 40%; inconclusive means between about 15% and that limit
Target sequence (P14416 whole entry, looked up): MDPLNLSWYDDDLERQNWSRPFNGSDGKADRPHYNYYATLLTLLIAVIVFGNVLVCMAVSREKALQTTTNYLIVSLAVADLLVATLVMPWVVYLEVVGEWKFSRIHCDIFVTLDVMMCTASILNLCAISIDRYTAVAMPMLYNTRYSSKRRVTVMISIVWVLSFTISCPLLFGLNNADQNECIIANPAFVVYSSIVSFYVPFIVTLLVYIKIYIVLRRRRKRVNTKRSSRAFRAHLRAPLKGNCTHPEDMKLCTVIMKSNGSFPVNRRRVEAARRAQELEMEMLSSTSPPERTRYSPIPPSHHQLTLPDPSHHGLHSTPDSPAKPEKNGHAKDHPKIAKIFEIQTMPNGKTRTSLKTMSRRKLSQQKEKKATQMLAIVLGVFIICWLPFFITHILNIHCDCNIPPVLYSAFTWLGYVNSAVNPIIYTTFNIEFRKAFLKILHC
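Agonist mode: compounds alone added to overnight-plated D2 PathHunter cells for 90 min at 37 C, with 57 uM final dopamine (EC100) defining full response. Beta-arrestin recruitment detected by chemiluminescent reagent, read after 1 h at ambient temperature.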
D2 antag: antagonists of human D2 dopamine receptor. P14416. HEK293 TREx D2 cells, calcium flux, dopamine EC80. inhibition, % at 10 µM. 340,000 tested, 2% active; in the data active means inhibition above about 30%; inactive means below that, where a call was filed; further: 0% is about no effect
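Compounds are added to dye-loaded, induced HEK293 T-REx cells coupled to calcium release via D2; after a 3 min kinetic read an EC80 dopamine stimulus is given and fluorescence is recorded for 3 more min.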
D2 PAM-1: potentiates the human D2 dopamine receptor allosterically | P14416 | DiscoveRx D2 beta-arrestin cells, luminescence, 90 min; 100% = 57 uM dopamine signal | potentiation, % (test concentration not listed) | 360,000 tested, 0.23% active | AID 624464; in the data active means potentiation above about 50%; inconclusive means mostly about 30% to 49%
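PathHunter D2 cells, attached overnight at 37 deg C, received compound in DMSO plus dopamine at EC20 (50 nM final) for 90 min at 37 deg C. Beta-arrestin recruitment was read as luminescence after 1 h with detection reagent at ambient temperature.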
D2 ag-2: activates the human D2 dopamine receptor; HEK293 T-REx D2 cells, calcium flux agonist mode; activation, % at 2 µM; 340,000 tested, 0.53% active;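 active means activation over 3 SD above normal in the single-dose calcium agonist read, cut at about 30% in these data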; further: 0% is about no effect
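Tetracycline-induced HEK293 Trex cells with D2 receptor force-coupled to calcium signaling, plated overnight at 30 C and loaded with no-wash calcium dye. Calcium flux read kinetically for 180 s after compound addition; responses flag agonists.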
D2 PAM-2: positive allosteric modulators of human D2 dopamine receptor. potentiation, % at 10 µM. AID 485347. HEK293 T-REx D2, calcium flux, EC20 dopamine potentiation. P14416. 340,000 tested, 0.34% active;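 active means potentiation over 3 SD above the plate norm, cut at about 30% in these data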; further: 0% is about no effect
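Calcium flux readout, no-wash dye, 1 read/s. Inducible HEK293 Trex D2 line, overnight 30 C. Compound alone 180 s (agonist flags), then EC20 dopamine, another 180 s to score potentiation.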
* hit, by the source's call; ? = inconclusive; . = no result given.

SMILES	D2 ag-1	D2 antag	D2 PAM-1	D2 ag-2	D2 PAM-2
COc1ccc(NC(=O)C2CCN(C(=O)Nc3ccccc3)CC2)cc1S(=O)(=O)N(C)C	-2	77*	-39	1	-30
Nc1nnnn1/N=C/c1cccc(OCc2ccccc2Cl)c1	-4	31*	-20	-2	3
Cc1ccc(NC(=O)C2CCN(S(=O)(=O)c3ccc4c(c3)NC(=O)C(C)S4)CC2)cc1C (stereo not given)	0	58*	-36	1	-20
COc1cn(CC(=O)Nc2ccccc2)c(CN2CCCCC2)cc1=O	.	.	.	0	-10
CSc1ccc(CN2CCC(C)(Oc3ccc(-n4ccnc4)cc3)C2)cc1 (stereo not given)	11	.	-23	.	.
COc1ccc(Cc2nnc(NC(=O)c3c(-c4ccccc4)noc3C)s2)cc1OC	.	3	.	2	3
O=[N+]([O-])c1ccccc1NC1CCN(Cc2ccccc2)CC1	-5	39*	-19	-1	-25
CCN1CCc2c(sc(N)c2C#N)C1	43*	4	?	0	.
COc1ccc(CN2CCN(C(=O)c3cccs3)CC2)cc1Br	15	.	3	.	.
O=C(/C=C/c1ccc2c(c1)OCO2)NCCSCc1c(Cl)cccc1Cl	1	34*	1	-2	7
CN(C)S(=O)(=O)c1ccc(NC=C(C#N)C#N)cc1	0	2	-4	0	-15
Cc1ccc(NC(=O)CN2C(=O)NC(C)(CC(C)C)C2=O)cc1F (stereo not given)	-2	.	-5	.	.
COc1ccc(C(=O)N2CCc3ccc(NC(=O)c4ccccn4)cc3C2)cc1F	0	-1	-4	0	-4
COCc1nnc(NC(=O)C2CC(=O)N(CCc3ccc(F)cc3)C2)s1 (stereo not given)	-3	30*	-7	1	-7
Cc1cc(C)nc(NNS(=O)(=O)c2ccc(Cl)cc2)n1	-15	.	-40	.	.
COc1ccc(N2CCN(CCCNC(=O)C3CCCN(S(=O)(=O)c4cnc[nH]4)C3)CC2)cc1 (stereo not given)	-4	-2	-10	-1	34*
O=[N+]([O-])c1nn(-c2ccc3c(c2)OCCO3)n(O)c1=NCCC1=CCCCC1	?	6	147*	1	3
COc1cc(S(=O)(=O)NC2CCSc3ccccc32)ccc1NC(C)=O (stereo not given)	-2	6	-5	-2	33*
Cc1cc(C)c2nc(-c3ccccn3)cc(C(=O)NCc3cc(C)n(C)n3)c2c1	-4	35*	5	0	-13
CC(=O)C(=Nc1ccc(Cl)cc1Cl)NNc1cccc(Cl)c1	?	-15	125*	-1	-6
CN(C(=S)Nc1ccc(Oc2ccccc2)cc1)c1ccc(O)cc1	?	-8	82*	-1	10
CCOC(=O)c1c(C)n(-c2ccc(C)cc2)c2ccc(OCC(O)CNCC3CCCO3)cc12 (stereo not given)	-11	-4	-19	0	-8
CCOc1ccc(NC(=O)C2CCN(S(=O)(=O)c3ccc4c(c3)oc(=O)n4C)CC2)cc1	.	.	.	0	-5
O=C(O)c1ccc(-c2ccc(/C=c3/sc4nc5ccccc5n4c3=O)o2)cc1Cl	-2	34*	-3	48*	-2
Cc1ccccc1-c1noc(-c2cccnc2N2CCN(c3ccccc3)CC2)n1	.	.	.	0	-2
SMILES	D2 ag-1	D2 antag	D2 PAM-1	D2 ag-2	D2 PAM-2
CCN1C(=O)CSc2ccc(C(=O)NCCCN3CCOCC3)cc21	-2	-1	-10	35*	-7
O=C(c1cc2c(s1)CCCC2)N1CCN(Cc2ccc3c(c2)OCO3)CC1	-3	75*	-39	0	-21
CCCS(=O)(=O)NC(=O)C1(C)CCN(C(=O)COc2ccc(Cl)cc2Cl)C1 (stereo not given)	14	.	60*	.	.
Cc1ccc(C(=O)c2sc(Nc3ccc(F)cc3)nc2N)c(C)c1	.	.	.	0	6
O=c1[nH]nc(CNc2ccc(O)cc2)c2ccccc12	14	-17	71*	1	16
CCCN(CCC)C(=O)CSc1ncccc1C(=O)O	0	3	-17	38*	-19
Cc1cc(NC(=O)Cn2c(=O)oc3ccccc32)no1	-3	33*	-3	0	4
CSc1nc(Cl)cc(=O)[nH]1	0	-23	3	0	-6
CN(CC(=O)Nc1ccc(OC(F)(F)F)cc1)S(=O)(=O)c1ccc2c(c1)CCC(=O)N2	.	.	.	0	-5
COC(=O)[C@H](C)NC(=O)NC1CCN(Cc2ccccc2)CC1	-2	50*	-20	0	-11
Cc1cc(OC(=O)c2ccco2)c(Sc2ccccc2[N+](=O)[O-])c(=O)o1	-5	34*	-9	1	3
O=[N+]([O-])c1nn(-c2ccc3c(c2)OCCO3)n(O)c1=NCc1ccc(F)cc1Cl	2	6	7	0	2
CCOC(=O)c1c(-c2ccc(OC)cc2)csc1NC(=O)CNCc1ccco1	1	3	-7	-1	1
CCOC(=O)C1(CCc2ccccc2)CCN(Cc2cccc3nccnc23)CC1	-4	65*	-7	-1	-24
CC(C)(C)c1ccc(NC(=O)CSc2n[nH]c(=O)n2-c2cccnc2)cc1	-2	-21	-10	1	15
O=C(Cc1ccccc1)Nn1c(O)c(/C=C2\C=Nc3ccccc32)sc1=S	-2	-13	-13	34*	-3
COc1nc(Nc2ccc([N+](=O)[O-])cc2)nc(NC2CCCCC2)n1	0	1	-4	0	2
CCC(=O)Nc1ccc2c(c1)nc(CCN1CCCCC1)n2C	-7	-3	-17	1	-2
CS(=O)(=O)c1ccccc1C(=O)Nc1ccccc1Cc1ccccc1	1	-14	-1	0	-7
O=C(O)CSCCc1ccccn1	-2	53*	-4	-1	-19
O=C(Nc1cccc(CNCCc2c[nH]c3ccccc23)c1)c1ccccc1Cl	-4	72*	-24	22	-34
CCOC(=O)N1CCN(CC(O)COc2ccccc2C(C)C)CC1 (stereo not given)	3	6	-12	0	-16
O=C(Cc1ccc(Cl)cc1)Nc1ccc(N2CCN(C(=O)c3ccco3)CC2)cc1	1	-16	-13	0	32*
CCN1CCN(C(c2ccccc2)c2c(O)cc(C)n(CCOC)c2=O)CC1 (stereo not given)	.	.	.	-1	0
CCC(=O)Oc1ccc(C(=O)Nc2c[nH]c(=O)[nH]c2=O)cc1	-2	35*	8	2	-2
O=S(=O)(/C=C/c1ccccc1)N1CCN(c2ccccc2)CC1	1	-1	-1	0	-7
Cn1c(=O)c2c(nc(N/N=C/c3cccs3)n2C)n(C)c1=O	2	-4	3	0	6
COc1ccc(-c2c(C#N)c(SCC(=O)Nc3ccc(C)c(C)c3)nc(C)c2C(=O)Nc2ccc(Cl)cc2)cc1	.	.	.	.	2
C=CCOc1ccc(C=Nc2ccc(OC)cc2)c(O)c1	2	-6	2	0	48*
